TEAD-YAP block – TEAD-YAP interaction inhibition, primary screen, TEAD-YAP interaction inhibitor project, luminescence, HEK-TIYL cells | inhibition, % at 9.12 µM | TEAD-Gal4/YAP UAS-luciferase luminescence | 640,000 tested, 1.4% active; in the data active = inhibition above about 32%
GPR151 activ – activators of human GPR151, primary screen, cell-based, PathHunter beta-arrestin, luminescence; PathHunter beta-arrestin GPR151 cells; activation, % at 11.2 µM; 650,000 tested, 1% active; in the data active = activation above about 4.9%
FBW7 act – FBW7 E3 ligase activators, primary screen, biochemical, AlphaScreen, human | F-box/WD repeat-containing protein 7 (Homo sapiens), Q969H0 | AlphaScreen FBW7–phospho-cyclin E peptide binding, activator screen | 650,000 tested, 0.13% active | normalized activity (activation), % at 26.1 µM; in the data active = normalized activity above about 1.9%;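 note: purified mutant Fbw7 with reduced substrate affinity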
MITF primary – MITF inhibitors, primary screen, biochemical, AlphaScreen, human; Microphthalmia-associated transcription factor (Homo sapiens), O75030; AlphaScreen MITF homodimerization, bead proximity signal; inhibition, % at 2.6 µM; 650,000 tested, 0.91% active; in the data active = inhibition above about 50%
GPR151 conf act – GPR151 activators, triplicate retest, confirmation, cell-based, PathHunter beta-arrestin, luminescence | GPR151 PathHunter beta-arrestin cells, 90 min; % of EA-reagent control over plate median | 6,700 tested, under 10 active | activation, % at 11.2 µM | shares compounds with GPR151 activ;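 active = mean percent activation across replicates above the confirmation screen cutoff of 4.91%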
GPR119 ag – GPR119 activators in beta-arrestin cells, counter-screen for GPR151 activator project, cell-based, PathHunter beta-arrestin, luminescence, triplicate. shares compounds with GPR151 activ. activation, % at 11.2 µM. 6,700 tested, 0.3% active. 90 min; 0 = compound-well median, 100 = enzyme-acceptor control. AID 1508611, 2020;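 active = mean percent activation in the counterscreen above 29.09%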;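 note: counterscreen on off-target GPR119 to flag nonselective hits from the GPR151 activator screen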
Target sequence (Q8TDV5 whole entry, looked up): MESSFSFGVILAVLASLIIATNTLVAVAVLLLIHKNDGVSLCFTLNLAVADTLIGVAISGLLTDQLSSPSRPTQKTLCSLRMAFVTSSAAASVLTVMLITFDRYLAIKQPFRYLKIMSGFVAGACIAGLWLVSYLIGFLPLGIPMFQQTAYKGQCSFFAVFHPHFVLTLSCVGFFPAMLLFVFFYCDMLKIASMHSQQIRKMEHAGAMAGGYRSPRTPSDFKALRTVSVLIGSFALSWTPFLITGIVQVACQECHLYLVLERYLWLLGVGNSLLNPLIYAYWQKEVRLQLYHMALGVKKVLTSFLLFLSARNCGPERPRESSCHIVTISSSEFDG
Of the large screens only hits and unclear results are named; the others gave an inactive call (follow-up assays come after a bar, where shown); ! = a repeat was not active. Only some compounds are listed: those with a hit (about 3.4% of all), similar ones and a draw of the others.

COc1cc(NC(=O)Nc2ccc(-c3nc4ccccc4o3)cc2)cc(OC)c1OC	GPR151 activ 5.6 | GPR151 conf act inactive | GPR119 ag inactive
NC(=O)NC(CC(=O)O)c1ccc(Cl)cc1 (centres undefined)	GPR151 activ 7.7 | GPR151 conf act inactive | GPR119 ag inactive
CCOc1ccc(NC(=O)C(Sc2ccccc2)c2ccccc2)c([N+](=O)[O-])c1 (centres undefined)	GPR151 activ 6.1 | GPR151 conf act inactive | GPR119 ag inactive
Cn1nccc1Nc1nc(C(=O)NCc2cccnc2)cs1	GPR151 activ 5.3 | GPR151 conf act inactive | GPR119 ag inactive
COC(=O)c1c(C)oc2c1cc(NS(=O)(=O)c1cc(C)ccc1C)c1ccccc12	none
CC(C)CC(=O)N1CCC(c2nc3c(nnn3Cc3ccc(F)cc3)c(=O)[nH]2)CC1	none
COc1ccc(CNC(=O)c2c(C)nc3c(C)cccn23)cc1OC	GPR151 activ 5.1 | GPR151 conf act inactive | GPR119 ag inactive
CCOc1ccc(C2=NC(c3ccc(OC)cc3)NC(c3ccccc3O)C2)cc1 (centres undefined)	GPR151 activ 6.4 | GPR151 conf act inactive | GPR119 ag inactive
COc1cc(CNc2ncn[nH]2)ccc1OCc1cccc(C)c1	GPR151 activ 5.1 | GPR151 conf act inactive | GPR119 ag inactive
CCOC(=O)c1[nH]c(C)c(C(=O)OCc2nc3ccc(Cl)cc3n2CCO)c1C	TEAD-YAP block 56, GPR151 activ 6.3 | GPR151 conf act inactive | GPR119 ag inactive
Cc1cccc(C)c1NC(=O)CCC(=O)O	GPR151 activ 20 | GPR151 conf act inactive | GPR119 ag inactive
Cc1cccc(NC(=O)CCc2ccccc2)c1	GPR151 activ 7.8 | GPR151 conf act inactive | GPR119 ag inactive
COc1ccc(-c2cc(C#N)nc(N3CCN(c4ccccc4)CC3)n2)cc1	GPR151 activ 5.2 | GPR151 conf act inactive | GPR119 ag inactive
NC(=O)COC(=O)c1ccc(S(=O)(=O)N2CCCc3ccccc32)cc1	none
CC(C)C(NC(=O)c1cccc(Cl)c1)C(=O)O (centres undefined)	none
Cc1ccc(C(=O)NC(=S)NCC(=O)c2ccccc2)cc1	none
CCn1c(Sc2ccc(C=O)cc2[N+](=O)[O-])nnc1-c1ccco1	none
COc1cccc(C(=O)Nc2cc(C(C)(C)C)ccc2C(C)=O)c1	GPR151 activ 5.2 | GPR151 conf act inactive | GPR119 ag inactive
CCCCOc1c(Cl)cc(C(=O)O)cc1OC	none
COc1ccccc1OCC(=O)NCc1ccc(C)cc1	GPR151 activ 5.4 | GPR151 conf act inactive | GPR119 ag inactive
Nc1cccc(-c2cnn3c(N4CCN(c5ccccn5)CC4)ccnc23)c1	none
O=C(Nc1ccc2oc(-c3ccccc3F)nc2c1)c1ccc(Cl)cc1Cl	none
Cn1c(=O)c2c(SCCC3OCCO3)nc(C3CCCCC3)nc2n(C)c1=O	GPR151 activ 7.9 | GPR151 conf act inactive | GPR119 ag inactive
COc1cc(/C=N/NC(=O)C(=O)NC2CCCCC2)ccc1O	none
CCNC(=O)N1CCN(c2ccc3cccc(-c4ccccc4F)c3n2)CC1	none
COc1ccc(C2C(C#N)=C(N)N(N(C)C)C3=C2C(=O)CCC3)cc1 (centres undefined)	none
Cc1sc(NC(=O)CCS(=O)(=O)c2ccc(Cl)cc2)c(C#N)c1C	GPR151 activ 5.2 | GPR151 conf act inactive | GPR119 ag inactive
c1ccc(-c2nc(-c3ccncc3)cc(N3CCCCC3)n2)cc1	none
CCNc1nc(NCc2cccnc2)c2[nH]cnc2n1	none
Cc1cccc(N(CC(=O)Nc2cccnc2)S(=O)(=O)c2ccc(Cl)cc2)c1	none
CCOC(=O)c1cnc2ccc(C(=O)OC)cc2c1Nc1ccc(N(C)C)cc1	none
COc1cccc(/C=N/NC(=O)c2ccc(-n3c(C)ccc3C)cc2O)c1O	GPR151 activ 5.4, MITF primary 64 | GPR151 conf act inactive | GPR119 ag inactive
Cc1ccccc1OCC(=O)NNC(=O)C1c2ccccc2Oc2ccccc21	GPR151 activ 6.0 | GPR151 conf act inactive | GPR119 ag inactive
Cc1ccc2nc(Cl)c(C3CC(c4ccc(Br)cc4)=NN3S(C)(=O)=O)cc2c1 (centres undefined)	GPR151 activ 5.1 | GPR151 conf act inactive | GPR119 ag inactive
Cc1cccc(N2NC3(CC(C)CC(C)(C)C3)NC2=S)c1C (centres undefined)	none
Cc1cc(C)c(NC(=O)CSc2nc(C)cc(=O)[nH]2)c([N+](=O)[O-])c1	GPR151 activ 8.2 | GPR151 conf act inactive | GPR119 ag inactive
C=CCNC(=O)C1CCN(S(=O)(=O)c2ccc(Br)cc2)CC1	GPR151 activ 5.7 | GPR151 conf act inactive | GPR119 ag inactive
CCc1ccc(C23OC(=O)C(C)(C)C2OC(=O)C3(C)C)cc1 (centres undefined)	none
COc1cccc(/C=N/NC(=O)c2[nH]nc(-c3ccccc3)c2C)c1O	GPR151 activ 7.6 | GPR151 conf act inactive | GPR119 ag inactive
CCCCNC(=O)Cc1cn(C)c2ccccc12	GPR151 activ 5.1 | GPR151 conf act inactive | GPR119 ag inactive
COC(=O)C1=C(NC(=O)c2ccccc2Br)CCS1	GPR151 activ 5.0 | GPR151 conf act inactive | GPR119 ag inactive
NC(=O)c1c(NC(=O)/C=C/c2ccccc2)sc2c1CCC2	none
Cc1cc(C(=O)Nc2ccccc2C(F)(F)F)on1	GPR151 activ 5.3 | GPR151 conf act inactive | GPR119 ag inactive
CCCC(=O)Nc1ccc(Nc2nc(C)cc(N3CCOCC3)n2)cc1	none
CCC(C)C(=O)Nc1nnc(SCC(=O)Nc2ccccc2OC)s1 (centres undefined)	none
CNC(=O)CSc1nnc(-c2cccnc2)n1CCc1ccccc1	none
O=c1c2c(nc3nn[nH]n13)CCN(Cc1ccccc1)C2	none
CC12CCC(C(=O)Nc3ccccc3C(F)(F)F)(C(=O)C1=O)C2(C)C (centres undefined)	GPR151 activ 6.1 | GPR151 conf act inactive | GPR119 ag inactive
CCCN(CCC)CCc1cccc2c1CC(=O)N2	GPR151 activ 12! | GPR151 conf act inactive | GPR119 ag inactive
COc1cc(S(=O)(=O)n2ccnc2)ccc1Br	GPR151 activ 5.7 | GPR151 conf act inactive | GPR119 ag inactive
CCOc1ccc(OCC(=O)Nc2cccc(C(=O)O)c2)cc1	none
CCC1(CCC(=O)NCC2(c3ccccc3)CCOCC2)CCC(=O)N1 (centres undefined)	GPR151 activ 9.5 | GPR151 conf act inactive | GPR119 ag inactive
COC(=O)c1ccc[n+](CC(=O)c2ccc(Br)cc2)c1	GPR151 activ 6.2 | GPR151 conf act inactive | GPR119 ag inactive
